Experimental data as given in PubChem BioAssay (Tox21).
The source made the active and inactive calls. Calls come from the whole dose curve; as a rule, active = well fitted curve in the direction sought with a large enough effect in the repeat runs; inconclusive = weak or mixed curves; inactive = flat fitted curve, though single readings scatter.

test: qHTS assay to test for compound auto fluorescence at 535 nm (green) in HepG2 cells (AID 720675); conditions: green autofluorescence 485/535 nm, 1 h; series mostly up to 91.3 µM
Excerpt: National Center for Advancing Translational Sciences [NCATS]
NIH Chemical Genomics Center [NCGC]
U.S. Environmental Protection Agency [EPA]
National Institutes of Environmental Health Sciences [NIEHS]
National Toxicology Program [NTP]
U.S. Food and Drug Administration [FDA]
Compound auto fluorescence often interferes with screening of the compound library against various biological targets and signaling pathways. Some of these compounds may have fluorophoric properties. Such properties may interfere with the assay outputs resulting in false positives and/or negatives. To decrease such complications and ensure the compound activities are relevant in terms of biological response, the Tox21 10K compound library was screened for auto fluorescence.
From the fluorophores used as reporter signals in our screening assays, the auto fluorescence equivalencies of compounds against three fluorophores have been evaluated: Triamterene, Fluorescein and Rose Bengal sodium for blue, green and red fluorescence, respectively. The fluorescence intensities were measured using Excitation/Emission wavelengths at 405/460nm, 485/535nm and 540/590nm for blue, green and red labels, respectively. This assay includes the green fluorescence data.
Tox21 Assay Protocol Summary:
2,000 HepG2 cells in 5 uL of culture medium (MEM containing 10% FBS) per well were dispensed into black wall/clear bottom 1536-well plates using a Multidrop Combi Dispenser (ThermoFisher Scientific, Waltham, MA). The assay plates were incubated overnight at 37 C to allow cell attachment to the well bottom, followed by the transfer of 23 nL compound or DMSO vehicle by a pintool work station (Kalypsys , San Diego, CA). After the assay plates were incubated for 1 hr at 37 C and 5% CO2, fluorescence intensities in the assay plates were measured by an Envision (PerkinElmer, Shelton, CT) plate reader using three labels for measuring blue, green and red fluorescence at […] 460, 535 and 590 nm respectively.

SMILES | outcome
O=C1NCN(c2ccccc2)C12CCN(CCCOc1ccc(F)cc1)CC2 | inactive
CCOC(=O)COc1cc(-c2nn(C)c(OC(F)F)c2Cl)c(F)cc1Cl | inactive
COCC(C)N(C(=O)CCl)c1c(C)csc1C (stereo not given) | inactive
O=C(OC1CCCCC1)c1ccccc1C(=O)OC1CCCCC1 | inactive
CCc1ccc(C(=O)NN(C(=O)c2cc(C)cc(C)c2)C(C)(C)C)cc1 | inactive
CCn1cc[n+](C)c1 | inactive
Oc1ccc(Cl)c(Cl)c1Cl | inactive
CCOP(=O)(OCC)O/C(=C/Cl)c1ccc(Cl)cc1Cl | inactive
O=Cc1ccc(Cl)cc1Cl | inactive
[CH3][Sn]([CH3])([Cl])[Cl] | inactive
CCBr | inactive
CCCCCCC#N | inactive
O=C(NCc1cccnc1)Nc1ccc([N+](=O)[O-])cc1 | inactive
CC(c1ccc(O)cc1)(c1ccc(O)cc1)c1ccc(O)cc1 | inactive
CCCCCCCCCCOC(=O)c1ccccc1C(=O)OCCCCCCCCCC | inactive
CN(N=O)c1ccc([N+](=O)[O-])cc1 | inactive
C=CCOC(C)=O | inactive
O=C(O)C(F)(F)C(F)(F)C(F)(F)C(F)(F)C(F)(F)C(F)(F)C(F)(F)C(F)(F)C(F)(F)C(F)(F)F | inactive
O=C(O)COc1ccc(Cl)cc1 | inactive
Brc1ccc(Oc2ccccc2)cc1 | inactive

SMILES | outcome
CC(C)=CCOc1c2occc2cc2ccc(=O)oc12 | inactive
CCCCC(O)(Cn1cncn1)c1ccc(Cl)cc1Cl (stereo not given) | inactive
CCCCCC[N+](=O)[O-] | inactive
O=C1C(Cl)C(CCl)CN1c1cccc(C(F)(F)F)c1 (stereo not given) | inactive
Clc1cccc2ccccc12 | inactive
C[C@H]1CNCCc2ccc(Cl)cc21 | inactive
C(=NC1CCCCC1)=NC1CCCCC1 | inactive
Nc1ccc([N+](=O)[O-])cc1[N+](=O)[O-] | inactive
CCOC(=O)C(Cl)C(C)=O (stereo not given) | inactive
CCOS(C)(=O)=O | inactive
CCOP(=O)(OCC)SCCSCC | inactive
NCC(CC(=O)O)c1ccc(Cl)cc1 (stereo not given) | inactive
CCOP(=S)(OCC)Oc1nc(Cl)c(Cl)cc1Cl | inactive
CC/C(=N\OC/C=C/Cl)C1=C(O)CC(C2CCOCC2)CC1=O (stereo not given) | inactive
OCCCBr | inactive
COP(=O)(OC)O/C(=C/Cl)c1cc(Cl)c(Cl)cc1Cl | inactive
Clc1cc(C(Cl)(Cl)Cl)cnc1Cl | inactive
c1cc2ccc3cccc4ccc(c1)c2c34 | inactive
Cn1sc(Cl)cc1=O | inactive
COC(=O)C(Br)CBr (stereo not given) | inactive
